{"source": "PubChem BioAssay AID493185", "about": "(National Center for Advancing Translational Sciences (NCATS), 2011)", "note": "Activity calls are given as the source filed them. Calls follow the shape of the dose curve; as a rule, active = well fitted activation curve with a large enough effect; inconclusive = small, poorly fitted or top-dose-only effect; inactive = no such curve, though single readings can be large or run the other way. Potency is read from the fitted curve at half-maximal effect."}
{"experiment": "Counterscreen for Identifying a Potential Treatment of Ataxia-Telangiectasia: Hit Validation; as to activation: 0% is about no effect", "settings": "cell-free AlphaLISA/AlphaScreen artifact counterscreen, PBS only, no cells; series mostly up to 76.9 µM; activation: at the top concentration", "from_the_text": "NIH Chemical Genomics Center [NCGC]\nNIH Molecular Libraries Probe Centers Network [MLPCN]\nAssay Submitter (PI): Wei Zheng and Yosef Shiloh\nAtaxia-telangiectasia (A-T) is a devastating and progressive disease for which, there is no cure. Although A-T is a multisystem disease, it is stereotyped characterized by its neurological symptoms such as truncal ataxia, due to cerebellar cortical degeneration of the Purkinje and granule cells. Other symptoms of A-T are telangiectasias (dilated blood vessels), primary immunodeficiency, marked sensitivity to ionizing radiation (IR), chromosomal instability and predisposition to cancer.\nThe underlying genetic cause of A-T is null mutations in the ATM (A-T mutated) gene. ATM is a nuclear serine/threonine kinase that functions as a master regulator of the cellular responses to double strand breaks (DSBs) in the DNA. Upon activation by DSBs, ATM phosphorylates a plethora of downstream targets, including KAP-1 on […]. KAP-1 phosphorylation occurs shortly in response to DSBs and mediates global chromatin relaxation, which facilitates DSB repair. To screen for small molecules that will compensate for the loss of ATM in cells derived from A-T patients, we monitored KAP-1 phosphorylation as a readout for ATM-like activity using an AlphaLISA assay.\n3. Library compounds, 23 nl, 76.7 - 0.61uM dilution series final concentration\n4. Incubation, 60 min, 37C, 5% CO2, 95% humidity\n6. Incubation, 30 min, 37C, 5% CO2, 95% humidity\n7. Reagent, 1 ul, Premixed detection reagents and lysis buffer\n8. Reagent, 1 ul, 0.6% Antifoam A\n9. Incubation, 6 hr, 25C, 95% humidity\n10. Readout, EnVision, EnVision plate reader. AlphaScreen 1536-well protocol\nPBS was dispensed into medium-binding white solid-bottom tissue culture treated Kalypsys plates with a Multidrop dispenser. Detection reagent and lysis buffer was 3.75nM Rab-a-pKAP1 antibody bound to 75 ng/ul AlphaScreen SA donor bead, 3.75 nM Biot-M-a-KAP1 antibody bound to AlphaLISA protein A acceptor bead, 0.5x protease inhibitor cocktail and 0.25x PerkinElmer lysis buffer. EnVision protocol for 1536-well AlphaScreen read (30ms excitation, 100ms read), about 10 min/plate. This assay is similar to the primary screen but is without cells. It aims to identify artifacts of the assay platform and unspecific hits."}
{"smiles": "O=C1NC(NS(=O)(=O)c2ccc(Cl)cc2)(C(F)(F)F)C(=O)N1CCc1ccccc1", "note": "(stereo not given)", "activation": "-22.6% (inactive)"}
{"smiles": "O=c1c(-c2ccc(Cl)cc2)c[nH]n1-c1ccccc1", "activation": "-4.1% (inactive)"}
{"smiles": "CC(C)(CN1CCN(c2ccccc2)CC1)NS(=O)(=O)c1ccccc1", "activation": "-7.38% (inactive)"}
{"smiles": "COC1=C(N)C(=O)c2nc(-c3nc(C(=O)O)c(C)c(-c4ccc(OC)c(OC)c4O)c3N)ccc2C1=O", "activation": "-20.5% (inactive)"}
{"smiles": "CN1C[C@@H]2C(c3ccccc3)C3(c4ccccc4)CC2(C3)[C@H]1c1ccccc1", "note": "(stereo not given in full)", "activation": "-6.92% (inactive)"}
{"smiles": "Cc1cccc(NC(=O)/C(C#N)=C/c2ccc(F)cc2)n1", "activation": "-13.1% (inactive)"}
{"smiles": "C=CS(=O)(=O)c1sc(Cl)c(N2CCOCC2)c1[N+](=O)[O-]", "activation": "-5.74% (inactive)"}
{"smiles": "Cc1cc2nc3ccc(=[N+](C)C)cc-3sc2cc1N", "Potency": "26 µM (active)"}
{"smiles": "CC1=NN(C(C#N)c2ccc([N+](=O)[O-])cc2)C(C)(C)C1", "note": "(stereo not given)", "activation": "-3.08% (inactive)"}
{"smiles": "CCOc1cccc(/C=C/c2ccc3cccc(O)c3n2)c1OC", "activation": "-10.7% (inactive)"}
{"smiles": "Cc1ccc(C(C)C)c(OCCN2CCc3ccccc3C2)c1", "activation": "39.2% (inactive)"}
{"smiles": "CCOc1cccc(-c2nnc(SCC(=O)Nc3cc(C)ccc3OC)n2N)c1", "activation": "-1.64% (inactive)"}
{"smiles": "CNC(=S)N/N=C/c1ccc2c(c1)OCCO2", "activation": "-17.7% (inactive)"}
{"smiles": "COc1cccc(OC)c1C(=O)NC(=O)Nc1c(C)cccc1C", "activation": "-29.3% (inactive)"}
{"smiles": "O=C(O)CCCN1C(=O)/C(=C/C=C/c2ccco2)SC1=S", "activation": "-43.4% (inactive)"}
{"smiles": "CCC(C)NC(=O)c1cn(CCOC)c(=O)c2c1c1ccccc1n2C", "note": "(stereo not given)", "activation": "-6.92% (inactive)"}
{"smiles": "Cc1ccnc(NC(=O)c2ccccc2NC(=O)c2ccccc2)c1", "activation": "0% (inactive)"}
{"smiles": "CC1=C/C(=C\\C=C(C#N)C#N)N(C)c2ccccc21", "activation": "36.9% (inactive)"}
{"smiles": "Cc1ccc(C(=O)Nc2sc3c(c2C(=O)O)CCCCC3)o1", "activation": "-5.74% (inactive)"}
{"smiles": "COc1cc(CCC(C)NCc2ccccc2)ccc1O", "note": "(stereo not given)", "activation": "3.76% (inactive)"}
{"smiles": "CCOC(=O)CN(C(=O)CSc1nnc(COc2ccc(OC)cc2)n1CC)c1ccccc1", "activation": "0% (inactive)"}
{"smiles": "CC(=O)Nc1ccc(NC2=C(Cl)C(=O)c3ccccc3C2=O)cc1", "activation": "-32.3% (inactive)"}
{"smiles": "CCN(CC)S(=O)(=O)c1ccc(Cl)c(NC(=O)CCCCl)c1", "activation": "6.77% (inactive)"}
{"smiles": "CN(C)c1cc(Nc2ccc(O)cc2)c([N+](=O)[O-])c2nonc12", "activation": "9.23% (inactive)"}
{"smiles": "OC(CN1CCCCC1)Cn1c2ccc(Cl)cc2c2cc(Cl)ccc21", "note": "(stereo not given)", "activation": "-8.2% (inactive)"}
{"smiles": "CCOC(=O)Cn1c(-c2ccccc2)cc(SC)c(C#N)c1=O", "activation": "11.5% (inactive)"}
{"smiles": "COC(=O)Cn1ccc2cc(S(=O)(=O)N3CCCCC3)ccc21", "activation": "-16.9% (inactive)"}
{"smiles": "Fc1ccc(C2=NOC(c3nnc(-c4ccccc4)o3)C2)cc1", "note": "(stereo not given)", "activation": "6.92% (inactive)"}
{"smiles": "O=C(NC(=O)c1c(F)cccc1F)Nc1ccccc1SC(F)F", "activation": "9.02% (inactive)"}
{"smiles": "CCOC(=O)N1CCC(NC(=O)C2CCN(S(=O)(=O)c3cccc4cccnc34)CC2)CC1", "activation": "-3.28% (inactive)"}
{"smiles": "COc1ccc(C(=O)N2CCCC2(C#N)c2ccccc2)cc1[N+](=O)[O-]", "note": "(stereo not given)", "activation": "-8.2% (inactive)"}
{"smiles": "Cc1ccc(C(=O)N/C(=C\\c2ccco2)C(=O)NC2CCS(=O)(=O)C2)cc1", "note": "(stereo not given)", "activation": "-5.26% (inactive)"}
{"smiles": "COc1ccc(N(CCC#N)C(=O)/C(C#N)=C\\c2cccs2)cc1", "activation": "-12% (inactive)"}
{"smiles": "CCOC(=O)N1CCN(c2nc(N(c3ccccc3)c3ccccc3)nc(-n3ccnc3)n2)CC1", "activation": "-3.76% (inactive)"}
{"smiles": "COc1ccccc1-n1c(SCC(N)=O)nc2sc3c(c2c1=O)CCC3", "activation": "-8.27% (inactive)"}
{"smiles": "O=C(Nc1ccc([N+](=O)[O-])cc1)c1cc2ccccc2nc1Cl", "activation": "-3.28% (inactive)"}
{"smiles": "CN(C)C(=O)c1nc2ccc(Cl)cn2c1CNCc1cccc(OC(F)(F)F)c1", "activation": "-11.3% (inactive)"}
{"smiles": "CCNC(=S)N(CCc1c(C)[nH]c2ccccc12)Cc1cccnc1", "activation": "-1.64% (inactive)"}
{"smiles": "CCc1nnc2n1N=C(c1cccc([N+](=O)[O-])c1)CS2", "activation": "-16.9% (inactive)"}
{"smiles": "Cc1nc2sc(C(N)=O)c(N)c2c2c1CCCC2", "activation": "29.3% (inactive)"}
